# Assay results reported in the supplement of paper PMC6555819.
# System: VDR:RXRa (NR concentration 270 nM, RXRa partner concentration 90 nM)
# Test: PBM binding z-score (relative to random genomic background probes); higher = stronger binding; sequences stand for … in GC…GCGATTGACAGCGTAGAATGAAGG
# Description: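 Protein-binding microarray (Agilent 4x180K custom design, double-stranded 60-nt probes: 5' GC cap, 34-nt variable region, 24-nt constant primer region; full probe sequence given). Purified or IVT nuclear receptor:RXRα heterodimers (3:1 NR:RXRα, mostly 270:90 nM) or homodimers were incubated for 1 h in PBS with 2% milk and no ligand, then detected with Alexa488 antibodies. Fluorescence from o1-orientation probes (~5 replicates averaged) was converted to z-scores against 500 random hg19 background probes. Variable regions are seed direct-repeat (DR0–DR5) sites, all their single-nucleotide variants and half-site ablations.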
row,Sequence,PBM binding z-score
1,GATACAGGGTCAGCTAGAGGCCACAGTATGGAAA,3.76
2,GCTATTACTTGAAAGGGCAACCGAATGATTCTCG,0.432
3,AATACAGGGTCATCGTAGGCCGGAGTACGCACAG,4.89
4,CAAACTGGGTCAAGAGGTCAAAGTCCGCTTCCCG,6.19
5,GATACAGGGTCAGCTCGAGGCCAGAGTATGGAAA,3.61
6,TCTTGTAGATCAACAGGAAGTTAAGAAAGATCGA,-0.0912
7,AGAACGTGGGCAATGAGTTGATAGCACGGGTGGC,0.69
8,AAAACGAGGGCACGCTGAGTTGATAGCAGAGTAG,2.53
9,TCTAGCAGGCCAGAGGTTCACTCAAGAGGTACGG,0.704
10,TCATATAGGTAGTACAGGTGAAAGTCGGCATCTA,0.794
11,GCAACGAGGGCAAAGTTGATAGCATCTGTCGACG,1.26
12,CCGAGTAGGTTATGGGGCAGTCAGGCAACGGTGA,-0.397
13,CCGACTGGGGCATAAGGTCACCATAAGCCAGCCC,3.15
14,TAGCCTAGGTCATCGGGCCAGTATAGTACGCATC,2.24
15,ATATTTAGGTTAGCTGGGGTCATTCAGACTAGGC,6.03
16,ATCGAAAGGTCGAAGGTGAGTGTACCCACCCGAA,3.05
17,TATACAGGGTCACAGGCCAGAGTACGAATGTCGA,4.92
18,TCTTGTAGATCAAGCTGGTTAAGAAAGCCTGAGT,0.112
19,TCTCGGAGGACACGAAGGTCAGAGATTTCCAGAG,2.26
20,CCTCGGAGGACAACAGGTGGTCAGAGCTGCCAGA,-0.645

row,Sequence,PBM binding z-score
1,CGTCTAAGGTCAATGCTAGGTCAGTGAAAGCATT,5.23
2,GCTCGGAGGACAAGGTCAGAGCTTTGTCCGTAGA,1.34
3,TCATATAAGTAATACAGGTGAAAGTCGGCATCTA,1.16
4,TATACAGGGTCAAAGGCCAGAGAACGAATGTCGA,4.77
5,TCTATTAGTTGATCAGGGCAACCGAAACAGCGGA,0.669
6,TCTAGTTGGTCAAAGGTCATACACTCGAAATGCG,5.38
7,ACAGACAGGTGAGTGAAGGTAATTCAGCTGGACG,-0.394
8,CGAACGATGGCATGAGTTGATAGCAAATGCCGAT,-0.111
9,CCTGACGGGTCACTCCAGGTTATAGCATCGGAGT,3.46
10,TCTCGGAGGACACGAAAGGTCAGAGCGCGACATC,3.45
11,TCATATAGGTAAAGGTGAACGTCGAACGATATGA,0.748
12,ACAGACAGGTGAGTGAAGGTGACTCAGCTGGACG,-0.119
13,AGTCAAAGTTCATCTAGGTAATGTAAGATATGCT,5.13
14,CAAACTAGGTCAAATGTCAAAGTCGAGCCAACCA,3.1
15,AGAACGAGGGCACGCTGAGTTGATAGCCGAGTAG,2.07
16,ACTTACGGGACAACGAGGTTATAGCACGCGTATA,2.29
17,TCATATAGGTAAACAGGGGAAAGTCCGTAAGTTA,1.06
18,CGAACTAGGTCAGAACAGGAGAGTGAAGGATGAT,0.035
19,GCTTGTAGAGCAAGGTTAAGAAAGACTAAGCTAA,-0.112
20,TCTCGGTGGACACGAAGGTCAGAGCTTTCCAGAG,1.02
